96 compounds from PubChem BioAssay AID2314 (National Center for Advancing Translational Sciences (NCATS), 2010) can be followed below.

“And” between values parts separate entries of the source, which are not always exact repeats. Equal entries are not always repeated. The whole screen tested about 300,000 compounds, of which about 37,000 (12%) were called active. Shown is part of a subset that was picked to be rich in actives. Unmarked numbers belong to inactive results. No stated cut-off is given here; in the data, active means max response mostly above about 13% (no sharp cut-off); inactive means mostly below about 14%.

This experiment is described as follows: Cycloheximide Counterscreen for Small Molecule Inhibitors of Shiga Toxin. Further: read at 38.3 µM for the half of the compounds with a filed dose; 0% is about no effect. The conditions noted are these: cell reporter, cycloheximide protein synthesis inhibition counterscreen; active compounds read high. For orientation: A counterscreen serves to expose hits that act by an unwanted route or on another target.
As for `COc1ccc(N(CC(=O)NCC2CCCO2)C(=O)CCC(=O)Nc2nccs2)c(OC)c1` (stereo unspecified), the max response is -4%.

For the compound `Cn1c(=O)n(C)c2cc(C(=O)Nc3ccc4c(c3)OCO4)ccc21`, the max response was 21.7% (active).

For `Nc1cccc2c1C(=O)N(Cc1nnc(-c3ccccc3Br)o1)C2=O`, the max response was 12.5%.

`CC(C)[C@H](NC(=O)N1CCn2c1nc1ccccc12)C(=O)NCCc1ccccc1`: the max response is 11.9%.

For `CSCCC(NC(=O)c1cc([N+](=O)[O-])cc([N+](=O)[O-])c1)c1nc2ccccc2[nH]1` (stereo unspecified), the max response was -1.41%.

In the case of `O=C(COc1ccc(Cl)cc1Cl)N/N=C/c1ccccn1`, the max response is 13.4%.

For the compound `Cc1cccc(NC(=O)COC(=O)CCc2ccccc2)c1C`, the max response was -2.64%.

Take `O=C(Cn1cc(-c2nnnn2-c2ccc(Cl)cc2)c(=O)c2ccccc21)c1ccccc1`: the max response is -5.16%.

Regarding `COC(=O)c1c(C)oc2ccc(N(C(=O)Oc3ccccc3)S(=O)(=O)c3ccccc3)cc12`, the max response is -13.2%.

For `O=C(CC1N=C2c3ccccc3N=C(SCc3ccccc3Cl)N2C1=O)NCc1ccco1` (stereo unspecified), the max response is 18% (active).

In the case of `CCOC(=O)c1sc(NC(=O)c2sc(C)nc2C)nc1C`, the max response was 10.2%.

In the case of `CCCc1nc2ccccc2c(=O)n1/N=C/c1ccc(O)c(O)c1`, the max response was -1.03%.

Turning to `O=C(CN1CCN(c2ccccn2)CC1)NC1CCCCC1`, the max response was 9.34%.

Regarding `CC1CC(C)CN(C(=O)C2CC(=O)N(c3ccc(F)cc3)C2)C1` (stereo unspecified), the max response was -5.15%.

For `Cc1ccc(Cl)cc1NC(=O)CN1CCN(S(=O)(=O)N2CCOCC2)CC1`, the max response is -6.26%.

Consider `COc1ccc(OCC(=O)NNC(=O)c2ccc(-c3ccccc3)cc2)cc1`, for which the max response is -2.64%.

As for `CCNc1nc(NC(C)C)nc(N2CC(=O)N(CC(=O)OCC)C2=N)n1`, the max response was -5.32%.

`CC1CCCN(c2ccc(C(=O)NCCc3ccccc3)cn2)C1` (stereo unspecified): the max response is 66.7% (active).

Consider `CCOC(=O)c1sc(C)c2c1NC(C)(c1cccc3ccccc13)NC2=O` (stereo unspecified), for which the max response was 0.788%.

For the compound `Cc1cc(F)ccc1N1CCC(N2CCN(C)C(CCO)C2)CC1` (stereo unspecified), the max response was -1.8%.

Take `CCN1CCN(C(=O)CSc2ccc(C)cc2)CC1`: the max response was 15.7% (active).

On to `Cc1ccc(S(=O)(=O)N2CCN(C(=O)N3CCOCC3)CC2)c(C)c1`, for which the max response was -0.587%.

Take `CCCOc1ccc(/C(O)=C2/C(=O)C(=O)N(CCN(C)C)C2c2ccc(OC)c(OC)c2)cc1` (stereo unspecified): the max response was 5.75%.

Take `COc1ccc(C(=O)NCCNc2ccc([N+](=O)[O-])cn2)cc1`: the max response is 4.73%.

In the case of `CC(C)N1C(=S)SC(C)(C)C1n1oc(=O)n(-c2ccc(Cl)c(Cl)c2)c1=O` (stereo unspecified), the max response was -1.96%.

Take `CCC1C=C(c2ccccc2)C=CN=C1N(CC)CC` (stereo unspecified): the max response is -0.252%.

Regarding `CCOc1ccc2nc(/N=C/c3nc(-c4ccccc4)oc3O)sc2c1`, the max response was -1.31%.

In the case of `Cn1c(=O)c2c(nc(NCCc3ccccc3)n2Cc2ccccc2)n(C)c1=O`, the max response was -1.53%.

With `CC(C)Sc1nnc([C@H](Cc2ccccc2)NC(=O)OC(C)(C)C)o1`, the max response is -2%.

Turning to `Oc1ccccc1CNc1ncc(Br)cc1Br`, the max response is 19.8% (active).

For the compound `S=C(NCc1ccc2c(c1)OCO2)NCc1ccco1`, the max response is 28.4% (active).

As to `O=C(CSc1ccc(-c2ccc(Br)cc2)nn1)NCC1CCCO1` (stereo unspecified), the max response is -3.31%.

As to `COc1ccc2c(c1OC)C(=O)c1ccccc1C2=O`, the max response is 2.67%.

Consider `COc1cc(C(CCN2CCN(c3ccccc3)CC2)c2c(OC)cc(OC)c3ccc(=O)oc23)cc(OC)c1OC` (stereo unspecified), for which the max response is -1.52% and 15.6%.

`COc1ccc(S(=O)(=O)N(C)C)cc1NC(=O)CSc1ncccn1`: the max response is 8.4%.

As to `COc1cc2c(cc1OC)C(c1ccccc1Br)NC(=O)C2` (stereo unspecified), the max response was 2.36%.

As for `CC(=O)N1CCC(C(=O)Nc2nc(-c3ccccc3)ns2)CC1`, the max response was 0.624%.

On to `Cc1c(NS(=O)(=O)c2ccc(NC3CCCC3)c([N+](=O)[O-])c2)c(=O)n(-c2ccccc2)n1C`, for which the max response is -1.22%.

Take `O=S(=O)(Nc1ccc(Cl)cn1)c1cnc(Cl)c(Br)c1`: the max response is -1.38%.

Turning to `CC(=O)Nc1ccn(Cc2c(F)cccc2Cl)n1`, the max response was 18.4% (active).

In the case of `Cc1ccc(Nc2cc(C)nc3c(C)ccc([N+](=O)[O-])c23)cc1`, the max response is 0.487%.

Take `CCC(C)Sc1nc2c(cnn2-c2ccc(F)cc2)c(=O)[nH]1` (stereo unspecified): the max response was 3.85%.

Consider `CS(=O)(=O)N(CC(=O)Nc1ccc(F)cc1)C1CCCCC1`, for which the max response is -2.39%.

For the compound `CC(C)CCn1c(=O)c2c(nc3n2CCCN3Cc2ccccc2)n(C)c1=O`, the max response was -1.82%.

`O=C1NN(c2ccccc2)C(=O)/C1=C/c1ccc(-c2cccc(C(=O)O)c2)o1`: the max response is 21%.

Turning to `O=C(COC(=O)c1c2c(nc3ccccc13)/C(=C\c1cccs1)CCC2)Nc1ccccc1Cl`, the max response is 10.2%.

For the compound `COc1ccc(CC(=O)N/N=C/c2cc([N+](=O)[O-])cc(Br)c2O)cc1`, the max response was -2.73%.

Consider `Cc1ccc(SCC(=O)Nc2ncc(C)s2)cc1`, for which the max response is 25% (active).

Regarding `CC(Oc1ccc(Cl)cc1Cl)C(=O)/C=C/N(C)C` (stereo unspecified), the max response is 2.24%.

Turning to `COc1cccc(NC(=O)c2ccccc2N(Cc2ccccc2)S(C)(=O)=O)c1`, the max response was 1.56%.

Take `Cc1ccccc1Nc1nc(-c2cccnc2)cs1`: the max response was 40.6% (active).

With `COc1cc(-c2c(-c3ccc4c(c3)OCO4)noc2C)ccc1F`, the max response is 31.7% (active).

`CCOCCCN(C)C1CCN(C(=O)c2oc3ccccc3c2NC(=O)COc2cccc(C)c2)CC1`: the max response is -3.98%.

Regarding `COc1ccc(CC(=O)Nc2nc(-c3ccc(F)c(F)c3)cs2)cc1OC`, the max response is -6.69%.

Regarding `O=C(Nc1cccnc1)c1cc2cc(Br)ccc2oc1=O`, the max response is -1.47%.

Take `Cc1cc(Nc2ccccc2)n(C(=O)c2ccc(N)cc2)n1`: the max response was 24% (active).

As to `Cc1nc(NC2=NC(C(=O)Nc3ccc(Cl)cc3)CC(=O)N2)nc2ccccc12` (stereo unspecified), the max response is -1.93%.

With `COc1ccc(CNC(=O)C(=O)NCC2OCCN2C(=O)c2ccc(OC)cc2)cc1` (stereo unspecified), the max response was -1.12%.

For the compound `COc1cc(C2C(C(=O)c3ccco3)=C(O)C(=O)N2c2cc(C)on2)ccc1OCc1ccccc1` (stereo unspecified), the max response is -4.25%.

`Cc1nnc(OCC(=O)NCCC2=CCCCC2)c2ccccc12`: the max response was -1.88%.

Regarding `CCOC(=O)CN(C)Cc1c[nH]c2ccccc12`, the max response was 0.657%.

Regarding `COc1ccc(Nc2nc(-c3cccnc3)nc3ccccc23)cn1`, the max response was -4.67%.

As to `Cc1cccc(NC(=O)/C=C/c2ccc3c(c2)OCO3)n1`, the max response is 64.4% (active).

In the case of `CC(C)(C)c1ccc(CN2C(=O)c3ccccc3S2(=O)=O)cc1`, the max response was 17.5% (active).

`O=C(Nc1ccc(Cl)cn1)Nc1cccs1`: the max response was 47.7% (active).

Turning to `Cc1noc(C)c1COC(=O)c1cc2ccccc2cc1O`, the max response was -1.04%.

For `O=C(Nc1ccccc1C(=O)Nc1ccncc1)c1ccc([N+](=O)[O-])cc1`, the max response was -2.91%.

As to `CCc1ccccc1NC(=O)c1cc(-c2ccc3c(c2)OCO3)on1`, the max response was 4.1%.

As to `COc1ccc(C2=NOC3(CC(=O)N(c4ccc(C)cc4)C3=O)C2)cc1` (stereo unspecified), the max response is 14.2%.

`Cc1ccccc1-c1nnn(CC(=O)c2ccc(S(=O)(=O)N3CCCC3)cc2)n1`: the max response was 0.345%.

For `CC(=O)Oc1cccc(N2C(=O)C3CC=C(Cl)CC3C2=O)c1` (stereo unspecified), the max response is -3.93%.

In the case of `COc1cc(-c2nn3c(-c4cccc(C)c4)nnc3s2)cc(OC)c1OC`, the max response is -2.72%.

For the compound `Cc1ccc(CN(C)Cc2cc(=O)oc3cc(C)c(Cl)cc23)cc1`, the max response is 8.9%.

For `C=CCC1=C/C(=C\c2c(N)n3nc(CC(=O)N4CCOCC4)sc3nc2=O)C=C(OC)C1=O`, the max response was 0.431%.

Consider `COc1ccc(C(=O)Nc2ccccc2C(=O)N/N=C/c2ccccc2OC)cc1`, for which the max response is 17.9%.

On to `COc1ccc(/C=C/C(=O)Nc2c(C)nn(C)c2C)cc1COc1ccc(Br)cc1`, for which the max response was -4.32%.

Take `O=C(CN1CCSCC1)N/N=C/c1ccc(Cl)cc1`: the max response is 11.3%.

Turning to `COc1ccc(Cn2c(=S)[nH]c3cc(C(=O)N4CCCCC4)ccc3c2=O)cc1`, the max response was -3.34%.

As for `Cc1ccc(-n2nc3c(=O)n(C(C)C(=O)NCc4ccc5c(c4)OCO5)nc(C)c3c2C)cc1` (stereo unspecified), the max response was 7.33%.

As for `CCCn1c(C2CCCN2c2nc(-c3ccc(OC)cc3)cs2)nc2ccccc21` (stereo unspecified), the max response was 3.07%.

`COc1ccc2nc(NC(=O)c3ccc(Br)s3)sc2c1`: the max response is 67.5% (active).

`Cc1nc2cc(NC(=O)Nc3cccc(F)c3)ccc2n1C`: the max response was 23% (active).

In the case of `COC(=O)CN1C(=S)N(c2ccccc2)C(=O)C1CC(=O)Nc1ccc(Cl)cc1` (stereo unspecified), the max response was -2.88%.

Consider `O=C(NCCCc1ccccc1)C1CCC(=O)N(CCc2ccc(Cl)cc2)C1` (stereo unspecified), for which the max response was 12% (active).

Turning to `O=C(NNC(=O)c1cc2c(s1)CCCC2)c1ccccc1`, the max response is 60.8% (active).

Consider `CCOC(=O)N1CCC(NC(=O)c2cnn3ccccc23)CC1`, for which the max response was -4.51%.

For the compound `Cc1ccc(OCC(=O)Nc2nnc(-c3ccco3)s2)cc1`, the max response was -1.91%.

As to `COc1ccc(COC(=O)c2ccc(Cl)c(S(=O)(=O)N3CCOCC3)c2)cc1F`, the max response is 6.51%.

With `CCCc1ccc(OCC(O)CN2CCN(C(=O)OCC)CC2)cc1` (stereo unspecified), the max response is -3.42%.

For `O=C(NCc1ccccc1)c1onc(CSc2nc3ccccc3[nH]2)c1C(=O)NCc1ccccc1`, the max response was -0.0609%.

As for `O=C(Nc1ccc(Cl)c(Cl)c1)c1ccccc1NC(=O)C1CC=CCC1C(=O)O` (stereo unspecified), the max response is 38.2% (active).

As to `Brc1ccccc1/C=N/Nc1nc2ccccc2o1`, the max response was 35.3% (active).

Turning to `CC1(C)NC(=O)N(CCCCSc2ccc(Cl)cc2)C1=O`, the max response was 6.3%.

As for `COc1ccccc1-c1c(C)nn2c(C)c(C(C)=O)cnc12`, the max response is -2.56%.

For the compound `Cc1sc2nc(SCCO)n(-c3ccccc3)c(=O)c2c1C`, the max response was 1.18%.

Consider `COc1ccc2c(C(=O)c3ccc(C)cc3)n(CCC(N)=O)[n+]([O-])c2c1`, for which the max response was 7.82%.
